Mtb UGM inh = blocks M. tuberculosis UGM enzyme | purified UGM, fluorescence polarization probe displacement | P9WIQ1 | AID 504406 | 320,000 tested, 0.06% active | inhibition, % at 10 µM; in the data active = inhibition above about 10%, passing the limit was not always enough
Rv3671c inh = Rv3671c (M. tuberculosis) protease inhibition. inhibition, % at 5.96 µM. 320,000 tested, 0.048% active. AID 2606; in the data active = inhibition above about 38%;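 also: extracellular domain of Rv3671c used as enzyme; 0% = enzyme with DMSO and 100% = no enzyme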
GDH-TPI counter-1 = inhibits GDH-TPI coupling enzymes, artifact for Mtb FBA screen. GDH-TPI coupled enzyme counterscreen, NADH absorbance. 360,000 tested, 1.2% active. inhibition, % at 4.8 µM; in the data active = inhibition above about 30%;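 also: 0% = DMSO wells and 100% = wells lacking the enzyme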
Mtb FBA inh = Mtb fructose-bisphosphate aldolase inhibition. P9WQA3. purified M. tuberculosis FBA, fluorescence read-out. inhibition, % at 1 µM. 360,000 tested, 2.3% active;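 also: 0% = vehicle and 100% = reference inhibitor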
Mtb betalactam = beta-lactam sensitization of Mtb H37Rv | M. tuberculosis H37Rv growth with meropenem, percent inhibition | AID 434955 | inhibition, % at 25 µM | 330,000 tested, 0.27% active; call rule not given here;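 also: growth measured after seven days incubation then overnight dye step; 0% = bacteria only wells and 100% = bacteria with antibiotic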
RecA intein inh = inhibitors of M. tuberculosis RecA intein splicing; P9WHJ3; cell-free RecA intein splicing, fluorescence; inhibition, % (concentration not given with the values); 290,000 tested, 0.75% active; in the data active = inhibition above about 30%;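 also: 0% = vehicle wells and 100% = reference inhibitor control wells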
Target sequence (P9WHJ3 whole entry, looked up): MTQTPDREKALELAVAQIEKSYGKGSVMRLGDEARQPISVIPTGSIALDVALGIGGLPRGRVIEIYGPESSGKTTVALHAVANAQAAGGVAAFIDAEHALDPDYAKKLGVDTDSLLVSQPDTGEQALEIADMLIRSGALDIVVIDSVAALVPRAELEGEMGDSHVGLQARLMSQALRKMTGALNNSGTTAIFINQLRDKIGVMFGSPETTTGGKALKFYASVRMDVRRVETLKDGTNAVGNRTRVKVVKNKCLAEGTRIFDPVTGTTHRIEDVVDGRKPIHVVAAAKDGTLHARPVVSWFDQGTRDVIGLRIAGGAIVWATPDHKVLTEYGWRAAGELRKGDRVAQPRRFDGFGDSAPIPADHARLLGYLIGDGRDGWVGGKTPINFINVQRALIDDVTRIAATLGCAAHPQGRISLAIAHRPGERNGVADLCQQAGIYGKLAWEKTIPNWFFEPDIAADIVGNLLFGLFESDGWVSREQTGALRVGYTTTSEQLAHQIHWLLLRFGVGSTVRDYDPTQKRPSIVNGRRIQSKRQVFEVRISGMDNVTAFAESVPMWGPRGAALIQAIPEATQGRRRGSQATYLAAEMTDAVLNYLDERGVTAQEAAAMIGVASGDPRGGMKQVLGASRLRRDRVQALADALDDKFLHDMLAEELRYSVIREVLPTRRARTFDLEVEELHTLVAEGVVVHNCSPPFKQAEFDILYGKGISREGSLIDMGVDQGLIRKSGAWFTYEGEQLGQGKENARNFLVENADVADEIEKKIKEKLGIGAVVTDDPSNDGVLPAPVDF
Mtb FBA inh conf = confirmation of M. tuberculosis fructose-bisphosphate aldolase inhibitors; purified M. tuberculosis FBA, fluorescence read-out; inhibition, % at 1 µM; 5,600 tested, 78% active; shares compounds with Mtb FBA inh;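 also: 0% = vehicle wells and 100% = reference inhibitor wells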
GDH-TPI counter-2 = counter-screen for M. tuberculosis FBA inhibitors: GDH-TPI coupled enzyme inhibition | shares compounds with Mtb FBA inh | GDH-TPI coupled enzyme counterscreen, fluorescence | inhibition, % at 1 µM | 5,600 tested, 81% active | AID 652141; in the data active = inhibition above about 10%
* = called active by the depositor; i = inactive; · = no result given; + = active, no number. The list is not random: actives were taken first. Their share in the collection is about 4%. Rule as the data show it, unless noted: active = inhibition above about 27%; inactive = the rest.

SMILES	Mtb UGM inh	Rv3671c inh	GDH-TPI counter-1	Mtb FBA inh	Mtb betalactam	RecA intein inh	Mtb FBA inh conf	GDH-TPI counter-2
O=Cc1c(C(=O)O)n(Cc2ccc(Cl)cc2)c2ccccc12	-0.6	-15.5	7.9	0.3	2.1	-21.0	·	·
O=C(Nc1ccc(-c2nc3ccccc3[nH]2)cc1)c1ccccc1NS(=O)(=O)c1ccc(F)cc1	2.5	-107.6	31.4*	86.6*	5.8	24.6	+	+
CC(=O)Nc1ccc(S(=O)(=O)NCCC(=O)NCc2ccncc2)cc1	-2.2	0.6	2.8	0.4	-4.9	-2.2	·	·
COc1ccc(OC)c(NC(=O)CCC(=O)Oc2ccc(C)cc2)c1	-4.1	9.3	5.6	0.0	-6.7	0.6	·	·
CCCCn1c(=O)[nH]c(=O)c2c1nc(-c1ccccn1)n2CC	1.4	-1.8	4.5	52.6*	-7.0	·	32.6*	32.9*
Cc1ccc(Nc2ccc3nonc3c2[N+](=O)[O-])cc1	-2.1	5.7	2.7	-5.7	5.7	7.4	·	·
O=C(Nc1ccccc1)c1cc2ccccc2o1	2.8	-12.7	6.1	-3.8	94.8	1.6	·	·
O=C(Nc1ccc(-c2nc3ncccc3o2)cc1)c1ccco1	1.6	-15.3	44.8*	27.0*	2.9	0.0	58.1*	50.5*
O=c1[nH]c2cc3c(cc2cc1CN(Cc1nnnn1CC1CCCO1)C1CCCCC1)OCO3 (configuration not stated)	2.7	-0.8	6.6	56.8*	-14.8	-151.6	+	+
C[C@H](NC(=O)c1cc2c([nH]c3ccccc32)c(-c2ccccc2)n1)C(=O)O	1.7	-4.0	-0.7	35.6*	-7.0	0.1	140.9*	107.7*
Cc1ccc2cc(C#N)c(NCCCNC(=O)C3CCCO3)nc2c1 (configuration not stated)	-0.4	0.3	-1.8	51.4*	2.1	·	92.4*	85.8*
COC(=O)[C@]1(C)N[C@H](CN(C)C(=O)Nc2ccc(OC)cc2)[C@@H]2C(=O)N(C)C(=O)[C@@H]21	-2.8	4.9	0.0	0.4	-0.1	·	·	·
CCOc1ccccc1NC(=O)CSc1nc2nc(-c3cccs3)cc(C(F)(F)F)c2c(=O)[nH]1	0.7	-49.0	12.8	58.4*	4.6	-4.8	73.4*	50.1*
COc1ccc(/C=C2/SC(=S)N(CCCC(=O)Nc3ccc(O)cc3)C2=O)cc1	0.4	-5.9	13.0	-7.2	82.2	8.7	·	·
Cc1c(OC(C)C(=O)NCCN2CCOCC2)ccc2c3c(c(=O)oc12)CCCC3 (configuration not stated)	2.2	-5.9	1.9	34.1*	0.2	-0.8	50.4*	37.7*
COc1ccc(CNc2ncnc3c2[nH]c2cc(OC)c(OC)cc23)cc1	0.7	16.2	-9.2	45.8*	96.5	-1.1	105.9*	92.2*
Cc1ccccc1NC(=O)CNc1ccccc1C(=O)NCc1ccco1	-5.4	-5.0	6.8	48.1*	-4.4	2.2	166.2*	143.3*
COc1cccc2[nH]c(C(=O)NCCCN3CCCC3=O)cc12	-0.4	-5.8	-0.8	59.0*	4.5	-1.3	142.6*	115.5*
CC(C)(C)c1[nH]nc2c1C(c1cccnc1)C(C#N)=C(N)O2 (configuration not stated)	-0.9	-6.4	16.2	-0.3	-3.4	-1.7	·	·
CC(NC(=O)/C(=C\c1ccco1)NC(=O)c1ccccc1Br)C(=O)O (configuration not stated)	0.9	-1.5	1.3	-0.1	-8.3	-2.2	·	·
CCCCOc1ccc(N(CC(=O)NCc2ccco2)C(=O)CCC(=O)Nc2nccs2)cc1	-1.0	-1.7	7.4	2.2	-4.5	-1.8	·	·
N#CC(C#N)=NNc1ccc2cn[nH]c2c1	·	·	·	1.6	·	·	·	·
CN1CCC(=NNC(=O)C(=O)Nc2ccccc2)CC1	1.6	0.3	-3.7	-2.7	-10.1	0.3	·	·
CC(C)CCNc1nc2c(cc1C#N)COC(C)(C)C2	-0.9	1.4	3.1	64.5*	-2.9	-6.2	192.3*	159.3*
CC(=O)Nc1sc(C)c(C)c1C(=O)OCC(=O)N(CCC#N)c1cc(C)cc(C)c1	·	·	2.5	-2.1	·	·	·	·
SMILES	Mtb UGM inh	Rv3671c inh	GDH-TPI counter-1	Mtb FBA inh	Mtb betalactam	RecA intein inh	Mtb FBA inh conf	GDH-TPI counter-2
Cc1ccc(C2=NOC3(CC(=O)N(c4ccc(C)cc4)C3=O)C2)cc1 (configuration not stated)	3.0	8.3	27.9	28.6*	-2.2	·	42.5*	38.5*
CC1(C)Oc2ccc3ccc(=O)oc3c2[C@@H](O)[C@@H]1O	1.4	-3.0	17.9	59.1*	1.8	·	37.6*	27.3*
Cc1nc2scc(-c3cccs3)c2c(=O)[nH]1	0.8	-3.1	-1.2	6.7	30.9	-1.5	·	·
Cc1ccccc1N(C(=O)c1snc(C(N)=O)c1N)C(C)C(=O)NC1CCCCC1 (configuration not stated)	-0.7	-0.9	4.5	31.6*	-6.8	-0.4	54.3*	37.1*
COc1ccc2oc(C(=O)OCC(=O)NCC3CCCO3)c(C)c2c1 (configuration not stated)	3.2	0.6	8.6	36.0*	-2.9	-3.0	90.9*	81.4*
CCOC(=O)/C(=N\Nc1ccccc1Cl)N1CC(C)OC(C)C1 (configuration not stated)	-3.5	6.1	15.0	1.6	-6.0	-5.2	·	·
O=C(O)c1ccc2c(c1)-c1nc3ccccc3n1C2=O	5.4	-1.9	-0.9	51.4*	7.6	2.9	43.6*	36.3*
Cn1cc(C(=O)N2CCCCCC2)c(=O)c2cc(S(=O)(=O)N3CCCCC3)ccc21	-4.9	6.3	5.2	-1.1	3.9	-1.2	·	·
OCCNc1nc2ccccc2nc1NCCO	-3.2	-2.8	15.9	34.5*	0.7	-0.1	+	173.0*
CCNC(=S)N(CCN(C)C)Cc1cc2cc3c(cc2[nH]c1=O)OCO3	0.5	-2.2	13.8	43.6*	5.2	0.7	57.9*	42.8*
COc1ccc2cc3cc(C(=O)N4CCN(Cc5ccc6c(c5)OCO6)CC4)oc3nc2c1	0.0	-2.5	46.1*	59.0*	-9.5	0.0	+	+
O=C(O)[C@@H]1CCCN1C(=O)COc1ccc2c3c(c(=O)oc2c1)CCC3	1.4	3.3	14.7	41.8*	1.3	·	91.8*	68.0*
Cc1ccc(S(=O)(=O)Oc2ccccc2/C=N/O)cc1	1.8	-5.2	-8.2	-4.1	-0.6	0.0	·	·
CCN(CC)c1ccc2c(C)c(Cl)c(=O)oc2c1	-4.1	8.4	5.2	66.5*	-7.3	i	64.8*	53.8*
COCCNC(=S)Nc1ccc2nc(N3CCOCC3)cc(C)c2c1	-0.6	2.6	7.9	50.6*	-5.2	-4.9	0.4	-3.4
CC(C)c1nc(N2CCN(C(=O)c3ccco3)CC2)c(C#N)c2c1COC(C)(C)C2	1.0	-0.6	5.2	37.3*	4.5	18.0	+	+
CN(CC(=O)Nc1ccccc1C(F)(F)F)C(=O)c1ccc(-c2ccc(Cl)cc2)o1	0.8	0.1	6.9	2.4	-1.1	-2.5	·	·

Compound activity: PubChem, several laboratories
